Compound activity deposited in PubChem by National Center for Advancing Translational Sciences (NCATS).
A selection: hits, their analogues and other compounds. The true share with any hit is near 0.53%.
IL-2 act: activators of IL-2. hit rate 0.065% among 360,000. activation, % (series mostly up to about 46 µM). IL-2 activation reporter assay, cell-based qHTS; stimulated with anti-CD3/CD4/CD28 beads; in transgenic mouse T cells; in the data active means activation above about 50%; inconclusive means mostly about 30% to 49%; further: 0% is about no effect
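Using fluorescent plate cytometry, EGFP and DsRed are detected in transgenic mouse T cells stimulated 18 h at 37 degrees C with antibody-coated beads after 60 min compound pretreatment.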
Vif-APOBEC3F blk: blocks the Vif interaction with APOBEC3F. hit rate 0.2% among 390,000. Potency, µM (titrated, usually from 46.1 µM), without a hit: at the top dose activity, negative = active. HeLa A3F-eYFP + Vif (tagged APOBEC3F with the HIV-1 protein that degrades it), YFP fluorescence increase; further: potency means the concentration at half of the fitted maximal effect; % of control where 0% means no effect; nearly all actives have a fitted effect of over 65% in size
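HeLa cells stably expressing A3F-eYFP plus Vif, plated and incubated overnight at 37 deg C, then exposed to compounds overnight at 37 deg C. Blocked degradation read as raised yellow fluorescence (Ex 488/Em 500-530).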
PKM2 activator: increases activity of human pyruvate kinase M2. purified PKM2, Kinase-Glo ATP luminescence, activation; response scale: 0% is enzyme alone, no compound. Potency, µM (series often up to 57.5 µM), for the others: at the top dose activation, usual class: activators. hit rate 0.34% among 260,000. AID 1631; further: potency means the concentration at half of the fitted maximal effect; on the % scale 0 is the no-effect control and ±100 the full control effect; nearly all actives have a fitted effect of over 55% in size
Target sequence (P14618 whole entry, looked up): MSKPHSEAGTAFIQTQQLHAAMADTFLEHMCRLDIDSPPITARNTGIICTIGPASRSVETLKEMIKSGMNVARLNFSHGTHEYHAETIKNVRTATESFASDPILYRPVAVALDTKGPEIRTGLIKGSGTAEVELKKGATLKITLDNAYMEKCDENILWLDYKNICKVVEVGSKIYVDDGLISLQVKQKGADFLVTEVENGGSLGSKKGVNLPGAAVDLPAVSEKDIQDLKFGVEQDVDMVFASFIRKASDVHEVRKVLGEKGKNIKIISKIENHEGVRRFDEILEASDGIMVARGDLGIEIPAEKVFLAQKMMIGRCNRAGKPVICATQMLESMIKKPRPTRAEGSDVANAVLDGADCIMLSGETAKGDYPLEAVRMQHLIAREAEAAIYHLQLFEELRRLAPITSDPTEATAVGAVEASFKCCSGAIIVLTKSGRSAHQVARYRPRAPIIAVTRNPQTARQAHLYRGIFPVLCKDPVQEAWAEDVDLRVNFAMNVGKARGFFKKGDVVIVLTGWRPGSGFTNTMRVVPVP
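Kinase-Glo luminescence reports ATP generated from ADP (0.1 mM) and PEP (0.5 mM) by purified hPK-M2 after 1 h at room temperature, pH 7.2 imidazole buffer; intermediate enzyme activity allows detecting inhibitors and activators.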
Vif-A3G inh: Vif-A3G binding inhibition. Q9HC16. Potency, µM (top dose mostly 46.1 µM), for the others: at the top dose activity, negative = active, usual class: inhibitors. hit rate 0.076% among 410,000. HeLa A3G-eYFP + Vif (tagged APOBEC3G with the HIV-1 protein that degrades it), YFP fluorescence, overnight; further: potency means the concentration at half of the fitted maximal effect; on the % scale 0 is the no-effect control and ±100 the full control effect; nearly all actives have a fitted effect of over 60% in size
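Read-out is eYFP fluorescence (Ex 488/Em 500-530) from Vif-expressing HeLa A3G-eYFP cells; more signal means A3G escaped Vif-mediated degradation. Cells plated overnight, compound pinned in, incubated overnight at 37 deg C.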
Starred values were filed as active, the others as inactive. Unless noted, the call rests on the fitted dose curve; in most records, active means well fitted curve in the direction sought with a large enough effect; inconclusive means small, poorly fitted or top-dose-only effect, or another doubt; inactive means no such curve, though single readings can be large; an effect the other way counts as inactive or inconclusive.

What do the screens show for `COc1ccccc1CNc1nc2ccc(C)cc2n2nnnc12`?
Vif-APOBEC3F blk: 13µM*; Vif-A3G inh: -3%

What do the screens show for `COc1cc(/C=C2\SC(N)=NC2=O)cc(Cl)c1O`?
IL-2 act: 6; Vif-APOBEC3F blk: 11µM*; PKM2 activator: 6%; Vif-A3G inh: -18%

What do the screens show for `Cc1ccc(S(=O)(=O)/N=c2\sccn2C)cc1`?
IL-2 act: -4; Vif-APOBEC3F blk: -5%; PKM2 activator: 18µM*; Vif-A3G inh: 1%

Results for COC(=O)C1=COC(C)C2CN3CCc4c([nH]c5cc(OC)c(OC)cc45)C3CC12 (stereo unspecified) ?
IL-2 act: 0; Vif-APOBEC3F blk: 8.9µM*; PKM2 activator: 10%; Vif-A3G inh: -12%

What do the screens show for `CC(C)(C)n1ncc2c(=O)n(Cc3cccc(-c4cccs4)c3)cnc21`?
Vif-A3G inh: 1%

What do the screens show for `C/C(=N/Nc1ccc([N+](=O)[O-])cc1)c1c[nH]c2ccccc12`?
IL-2 act: 0; Vif-APOBEC3F blk: 6.3µM*; PKM2 activator: 11%; Vif-A3G inh: inconclusive

How did c1ccc(-c2cn3nc(-c4ccccc4)c(-c4ccccc4)nc3n2)cc1 do in these assays?
IL-2 act: -1; Vif-APOBEC3F blk: inconclusive; PKM2 activator: 2%; Vif-A3G inh: inconclusive

Results for Cc1cc([N+](=O)[O-])ccc1NC(=O)/C=C/c1cccs1 ?
IL-2 act: 0; Vif-APOBEC3F blk: 0%; PKM2 activator: -4%; Vif-A3G inh: -2%

How did COc1ccccc1CNC(=O)c1cccc(Nc2nc3ccccc3n3nnnc23)c1 do in these assays?
Vif-APOBEC3F blk: -6%; Vif-A3G inh: -6%

How did Cn1c(Cn2cnc(Cl)c2Cl)nc2ccccc21 do in these assays?
IL-2 act: -1; Vif-APOBEC3F blk: 0%; PKM2 activator: 25µM*; Vif-A3G inh: 1%

How did O=C1c2ccccc2-c2nc3ccccc3cc21 do in these assays?
IL-2 act: -1; Vif-APOBEC3F blk: 2.8µM*; Vif-A3G inh: -8%

How did Cn1c(=O)c2cc(S(=O)(=O)NC(C(=O)Nc3cccc(F)c3)c3ccccc3)ccc2n(C)c1=O (stereo unspecified) do in these assays?
IL-2 act: 1; Vif-APOBEC3F blk: 1%; PKM2 activator: 0%; Vif-A3G inh: -2%

How did C/C=C\C=C\C(=O)N1CC2(CC(c3cccc(NC(=O)COc4ccc(Cl)cc4)c3)=NO2)C[C@H]1C(N)=O (stereo partly specified) do in these assays?
IL-2 act: 0; Vif-APOBEC3F blk: 0%; PKM2 activator: 16µM*; Vif-A3G inh: -4%

How did COc1cc2nc(N3CCCN(C)CC3)nc(OC3CCN(C)CC3)c2cc1OC do in these assays?
Vif-A3G inh: 2%

Results for Cc1cccc2cc3c(N)c(C(=O)N4CCOCC4)sc3nc12 ?
IL-2 act: -1; Vif-APOBEC3F blk: 22µM*; PKM2 activator: 17%; Vif-A3G inh: inconclusive

How did COc1cc(OC)cc(-c2nnc(Nc3nc4c(F)cccc4s3)o2)c1 do in these assays?
IL-2 act: -2; Vif-APOBEC3F blk: -3%; PKM2 activator: 7.1µM*; Vif-A3G inh: 1%

What do the screens show for `Cc1cc(/C=C2\NC(=S)N(C)C2=O)ccc1N1CCCC1`?
IL-2 act: 6; Vif-APOBEC3F blk: inconclusive; PKM2 activator: 4%; Vif-A3G inh: 6.3µM*

Results for Cc1cccc2cc(C(c3nnnn3C(C)(C)C)N3CCN(C(=O)c4ccco4)CC3)c(=O)[nH]c12 (stereo unspecified) ?
IL-2 act: -3; Vif-APOBEC3F blk: 9%; PKM2 activator: 30%; Vif-A3G inh: 5%

How did Cc1[nH]c2ccccc2c1/C=N/Nc1ccc([N+](=O)[O-])cc1 do in these assays?
IL-2 act: 0; Vif-APOBEC3F blk: 10µM*; PKM2 activator: -15%; Vif-A3G inh: 10µM*

Results for Cc1c2ccccc2nc2c(F)c(NCCO)c(F)c(F)c12 ?
IL-2 act: -1; Vif-APOBEC3F blk: inconclusive; PKM2 activator: -1%; Vif-A3G inh: inconclusive

How did COc1ccccc1Nc1nc(Cl)c(C=O)s1 do in these assays?
IL-2 act: -3; Vif-APOBEC3F blk: inconclusive; PKM2 activator: -2%; Vif-A3G inh: inconclusive

What do the screens show for `COc1ccc(S(=O)(=O)N2CCc3ccccc3C2)cc1OC`?
IL-2 act: 0; Vif-APOBEC3F blk: -4%; PKM2 activator: 3%; Vif-A3G inh: -3%
